Results on 6 compounds are retold here after PubChem BioAssay (EPA / NIEHS).

Several values for one entry are separate records, joined by “and”; a condition that tells them apart may be missing. Identical values can stand only once. Activity calls are given as the source filed them. Rule for the calls: active = hit-call score of the fitted dose curve at least 0.9, where 1 is the maximum; inactive = score below 0.9.

Read-out in assay [1]: Interleukin-1 alpha (IL1a), IL1A (gene 3552)
Description: BSK_KF3CT_IL1a: BioMAP Diversity Plus: KF3CT Assay for Interleukin-1 alpha (IL1a) Biomarker Activity (AID 2283070). The conditions noted are these: primary human keratinocytes with fibroblasts; actives raise or lower the signal. The essentials:
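Chemicals were dosed onto co-cultured human keratinocytes and foreskin fibroblasts, IL-1a was quantified by ELISA at 24 h, and activity was fitted in both directions relative to DMSO controls.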

Read-out in assay [2]: TIMP metallopeptidase inhibitor 2 (TIMP2), TIMP2 (gene 7077)
Description: BSK_KF3CT_TIMP2: BioMAP Diversity Plus: KF3CT Assay for TIMP metallopeptidase inhibitor 2 (TIMP2) Biomarker Activity (AID 2283071). As to conditions: primary human keratinocytes with fibroblasts; actives raise or lower the signal. The procedure, abridged: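 Cells: human keratinocytes co-cultured with foreskin fibroblasts. Treat with chemical, 24 h. Measure TIMP-2 by ELISA; fit curves bidirectionally vs DMSO baseline.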

Read-out in assay [3]: Transforming growth factor beta 1 (TGFb1), TGFB1 (gene 7040)
Description: BSK_KF3CT_TGFb1: BioMAP Diversity Plus: KF3CT Assay for Transforming growth factor beta 1 (TGFb1) Biomarker Activity (AID 2283072). As to conditions: primary human keratinocytes with fibroblasts; actives raise or lower the signal. The procedure, abridged: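 Primary human skin cells (keratinocytes, foreskin fibroblasts) were co-cultured, exposed to test chemical and sampled at 24 h. TGF-b1 levels were measured by ELISA and fitted bidirectionally relative to DMSO.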

Read-out in assay [4]: C-C motif chemokine 2 (Homo sapiens) (UniProt P13500)
Description: BSK_KF3CT_MCP1: BioMAP Diversity Plus: KF3CT Assay for Monocyte Chemoattractant Protein 1 (MCP1/CCL2) Biomarker Activity (AID 2283073). As to conditions: primary human keratinocytes with fibroblasts; actives raise or lower the signal. The essentials: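 Keratinocytes and foreskin fibroblasts were co-cultured, dosed with chemical, and sampled 24 h later. MCP-1 was quantified by ELISA, and the endpoint was analyzed with bidirectional fitting using DMSO as negative control.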

Read-out in assay [5]: Matrix Metallopeptidase 9 (MMP9), MMP9 (gene 4318)
Description: BSK_KF3CT_MMP9: BioMAP Diversity Plus: KF3CT Assay for Matrix Metallopeptidase 9 (MMP9) Biomarker Activity (AID 2283074). As to conditions: primary human keratinocytes with fibroblasts; actives raise or lower the signal. The essentials: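 Human keratinocyte/foreskin fibroblast co-culture; compound added; 24 h; MMP-9 by ELISA; bidirectional fit vs DMSO baseline.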

Read-out in assay [6]: urokinase plasminogen activator (uPA), PLAU (gene 5328)
Description: BSK_KF3CT_uPA: BioMAP Diversity Plus: KF3CT Assay for urokinase plasminogen activator (uPA) Biomarker Activity (AID 2283075). As to conditions: primary human keratinocytes with fibroblasts; actives raise or lower the signal. The essentials: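 ELISA readout of uPA, analyzed for signal gain or loss relative to DMSO, from a human primary keratinocyte–foreskin fibroblast co-culture measured 24 h after chemical treatment.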

Read-out in assay [7]: E-selectin (Homo sapiens) (UniProt P16581)
Briefly: BSK_LPS_Eselectin: BioMAP Diversity Plus: LPS Assay for Eselectin Biomarker Activity (AID 2283077). The conditions noted are these: primary human HUVEC with PBMC; actives raise or lower the signal. The essentials: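 Signal of E-selectin, detected by ELISA, served as the endpoint; cells were umbilical vein endothelium with PBMC, read 24 h after treatment. DMSO defined baseline, and both increases and decreases were fitted.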

Read-out in assay [8]: Interleukin-8 (IL8), CXCL8 (gene 3576)
Briefly: BSK_LPS_IL8: BioMAP Diversity Plus: LPS Assay for Interleukin-8 (IL8) Biomarker Activity (AID 2283078). The conditions noted are these: primary human HUVEC with PBMC; actives raise or lower the signal. The procedure, abridged: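 Endothelial cells and PBMC from human donors are co-cultured, treated with chemicals and LPS, then assayed for IL-8 by ELISA after 24 h. Parallel SRB staining (0.1% SRB after 10% TCA fixation, 560 nm) flags cytotoxicity.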

Assay [9] can be described thus: BSK_LPS_SRB: Viability Assessment in the BioMAP Diversity Plus: LPS Assay (AID 2283079).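 Note: total protein by sulforhodamine B absorbance as a cytotoxicity measure; measured one day after compound addition; fitted in both directions against DMSO so loss or gain of signal counts.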 As to conditions: primary human HUVEC with PBMC. The procedure, abridged: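 Overt cytotoxicity was gauged by sulforhodamine B total-protein staining in a primary human vascular endothelial and mononuclear cell co-culture 24 h post-dosing. Activity was fitted in both directions relative to DMSO.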

Read-out in assay [10]: Monocyte Chemoattractant Protein-1 (MCP1), CCL2 (gene 6347)
Description: BSK_LPS_MCP1: BioMAP Diversity Plus: LPS Assay for Monocyte Chemoattractant Protein-1 (MCP1) Biomarker Activity (AID 2283081). As to conditions: primary human HUVEC with PBMC; actives raise or lower the signal. The procedure, abridged:
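LPS-stimulated HUVEC/PBMC co-culture; chemical, 24 h; MCP-1 by ELISA; bidirectional fit vs DMSO; cytotoxicity via SRB (0.1% stain, 10% TCA fix, 560 nm) in parallel wells.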

Read-out in assay [11]: Tumor necrosis factor (Homo sapiens) (UniProt P01375)
Description: BSK_LPS_TNFa: BioMAP Diversity Plus: LPS Assay for Tumour Necrosis Factor alpha (TNFa) Biomarker Activity (AID 2283085). As to conditions: primary human HUVEC with PBMC; actives raise or lower the signal. The procedure, abridged:
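Read-out is ELISA of TNFa in primary human endothelial cell–PBMC co-cultures at 24 h after compound. Activity in either direction was fitted against DMSO.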

Read-out in assay [12]: CD38, CD38 (gene 952)
Description: BSK_SAg_CD38: BioMAP Diversity Plus: SAg Assay for CD38 Biomarker Activity (AID 2283087). As to conditions: primary human HUVEC with PBMC; actives raise or lower the signal. The procedure, abridged: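 Human HUVEC plus PBMC co-culture stimulated with superantigen; CD38 measured by ELISA 24 h after chemical dosing. Fluorescence read-out, bidirectional fit against DMSO; cytotoxicity tracked in parallel by SRB and Alamar Blue.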

Read-out in assay [13]: CD40, CD40 (gene 958)
Description: BSK_SAg_CD40: BioMAP Diversity Plus: SAg Assay for CD40 Biomarker Activity (AID 2283088). The conditions noted are these: primary human HUVEC with PBMC; actives raise or lower the signal. The essentials: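 Fluorescence ELISA read-out of CD40 from umbilical vein endothelium plus peripheral blood mononuclear cells, sampled 24 h after dosing. Values come from bidirectional curve fitting with DMSO as baseline.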

Read-out in assay [14]: CD69, CD69 (gene 969)
Description: BSK_SAg_CD69: BioMAP Diversity Plus: SAg Assay for CD69 Biomarker Activity (AID 2283089).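 For AC50: cell surface CD69 protein quantified by ELISA with fluorescence detection.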 The conditions noted are these: primary human HUVEC with PBMC; actives raise or lower the signal. The essentials: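 Primary human vascular co-culture (umbilical vein endothelium with peripheral blood mononuclear cells) exposed to test chemical for 24 h. CD69 levels quantified by fluorescence ELISA; DMSO served as negative control for bidirectional fitting.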

Read-out in assay [15]: Vascular cell adhesion molecule 1 (VCAM1), VCAM1 (gene 7412)
Briefly: BSK_LPS_VCAM1: BioMAP Diversity Plus: LPS Assay for Vascular cell adhesion molecule 1 (VCAM1) Biomarker Activity (AID 2283086). The conditions noted are these: primary human HUVEC with PBMC; actives raise or lower the signal. The procedure, abridged:
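HUVEC + PBMC co-culture, LPS system; compound 24 h; VCAM-1 by ELISA; bidirectional fit vs DMSO control; parallel SRB (0.1%, TCA-fixed, 560 nm) for cytotoxicity.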

Tumor necrosis factor (Homo sapiens), sequence (P01375 whole entry, looked up): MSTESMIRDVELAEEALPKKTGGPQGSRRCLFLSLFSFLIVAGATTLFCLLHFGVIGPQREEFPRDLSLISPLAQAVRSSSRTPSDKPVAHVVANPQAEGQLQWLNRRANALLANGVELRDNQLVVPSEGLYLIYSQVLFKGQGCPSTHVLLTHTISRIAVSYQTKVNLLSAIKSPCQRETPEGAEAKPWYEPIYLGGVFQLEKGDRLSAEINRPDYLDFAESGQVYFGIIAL
E-selectin (Homo sapiens), sequence (P16581 whole entry, looked up): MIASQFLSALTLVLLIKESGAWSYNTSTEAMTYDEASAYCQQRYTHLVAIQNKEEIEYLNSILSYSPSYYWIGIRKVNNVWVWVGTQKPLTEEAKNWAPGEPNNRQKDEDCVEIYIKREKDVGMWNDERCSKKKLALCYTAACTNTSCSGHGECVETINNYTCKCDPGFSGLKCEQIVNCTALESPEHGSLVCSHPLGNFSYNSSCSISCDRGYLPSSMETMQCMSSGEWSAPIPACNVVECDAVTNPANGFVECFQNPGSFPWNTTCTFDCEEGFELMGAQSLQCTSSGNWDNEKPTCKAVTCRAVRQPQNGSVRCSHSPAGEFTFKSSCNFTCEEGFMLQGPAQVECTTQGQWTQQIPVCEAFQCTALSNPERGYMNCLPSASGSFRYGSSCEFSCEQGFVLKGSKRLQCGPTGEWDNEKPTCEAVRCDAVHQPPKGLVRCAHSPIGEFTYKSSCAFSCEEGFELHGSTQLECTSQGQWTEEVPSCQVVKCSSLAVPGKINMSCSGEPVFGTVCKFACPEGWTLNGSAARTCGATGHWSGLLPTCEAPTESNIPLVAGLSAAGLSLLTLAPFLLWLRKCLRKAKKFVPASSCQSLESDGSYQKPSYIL

With `C[C@]12CC[C@@H]3c4ccc(O)cc4CC[C@H]3[C@@H]1CC[C@@H]2O`, the outcome in [1], in [2], in assay [3], in assay [4], in assay [5] and in assay [6] was inactive. In addition, the outcome in assay [7], in assay [8], in [10] and in assay [11] was inactive. For the same compound, the AC50 (in general, the concentration giving half of the maximal activity seen) is 12 µM (active) in assay [9], 16.7 µM (active) in assay [12], 15.8 µM (active) in assay [13] and 20 µM (active) in assay [14].

`C=C(C)C(=O)OCCC(F)(F)C(F)(F)C(F)(F)C(F)(F)C(F)(F)C(F)(F)C(F)(F)C(F)(F)F`: the result in assay [1], in assay [2], in [4], in [5], in assay [6] and in assay [7] was inactive. Moreover, the result in assay [8], in assay [9], in [10], in [11], in assay [12] and in assay [13] was inactive. In assay [14], the outcome was inactive.

As for `CC(C)Cc1ccc(C(C)C(=O)O)cc1` (stereo not drawn), the result in [1], in [2], in assay [3], in [4], in assay [5] and in [6] was inactive. Moreover, the outcome in [7], in [8], in [9], in [10], in assay [11] and in [12] was inactive. Also, the result in assay [13] and in assay [14] was inactive.

With `O=S(=O)(O)C(F)(F)C(F)(F)OC(F)(F)C(F)(F)F`, the outcome in assay [1], in [2], in [4], in [5], in [6] and in assay [7] was inactive. Moreover, the result in [9], in assay [10], in assay [11], in [15], in assay [12] and in assay [13] was inactive. Also, in [14], the outcome was inactive. Besides, in assay [8], the AC50 is 30 µM (active) and 10 µM (active).

`COc1ccccc1NC(=O)CC(C)=O`: the outcome in assay [1], in [2], in [3], in [4], in [5] and in assay [6] was inactive. The result in assay [7], in assay [8], in [9], in [10], in [11] and in assay [12] was inactive. Moreover, the result in [13] and in assay [14] was inactive.

Turning to `NC(=O)c1c(Cl)cccc1Cl`, the outcome in assay [1], in assay [2], in assay [3], in assay [4], in assay [5] and in [6] was inactive. Besides, the result in [7], in assay [8], in assay [9], in [10], in assay [11] and in assay [12] was inactive. Also, the result in [13] and in assay [14] was inactive.
